A selection: hits, their analogues and other compounds. The true share with any hit is near 6.9%.
Vif-APOBEC3G blk: qHTS for Inhibitors of Vif-A3G Interactions: qHTS; DNA dC->dU-editing enzyme APOBEC-3G (Homo sapiens), Q9HC16; 410,000 tested, 0.076% active; HeLa A3G-eYFP + Vif (tagged APOBEC3G with the HIV-1 protein that degrades it), YFP fluorescence, overnight; Potency, µM (highest dose often 46.1 µM), without a hit: at the highest dose activity, negative = active, usual class: inhibitors; further: potency means the concentration at half of the fitted maximal effect; on the % scale 0 is the no-effect control and ±100 the full control effect; nearly all actives have a fitted effect of over 60% in size
Target sequence (Q9HC16 whole entry, looked up): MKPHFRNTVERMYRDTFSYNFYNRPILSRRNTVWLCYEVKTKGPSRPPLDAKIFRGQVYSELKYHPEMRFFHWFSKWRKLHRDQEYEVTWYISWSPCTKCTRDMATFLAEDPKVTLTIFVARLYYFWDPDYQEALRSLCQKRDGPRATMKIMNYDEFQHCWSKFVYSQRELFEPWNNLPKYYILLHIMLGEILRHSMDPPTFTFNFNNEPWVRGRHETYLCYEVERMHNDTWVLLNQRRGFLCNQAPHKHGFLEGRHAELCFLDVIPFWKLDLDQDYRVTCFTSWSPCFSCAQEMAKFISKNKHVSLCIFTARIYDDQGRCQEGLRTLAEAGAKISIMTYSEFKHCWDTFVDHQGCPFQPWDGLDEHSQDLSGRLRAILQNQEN
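HeLa cells stably expressing Vif and C-terminally eYFP-tagged A3G, seeded overnight at 37 deg C, then exposed to compound by pintool overnight at 37 deg C. Rise in yellow fluorescence (Ex 488/Em 500-530, Acumen) marks blocked Vif-driven A3G degradation.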
Vif-APOBEC3F blk: qHTS for Inhibitors of Vif-A3F Interactions: qHTS. HeLa A3F-eYFP + Vif (tagged APOBEC3F with the HIV-1 protein that degrades it), YFP fluorescence increase. Potency, µM (series often up to 46.1 µM), for the others: at the highest dose activity, negative = active. 390,000 tested, 0.2% active; further: potency means the concentration at half of the fitted maximal effect; % of control where 0% means no effect; nearly all actives have a fitted effect of over 65% in size
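HeLa cells stably expressing Vif plus C-terminally eYFP-tagged A3F were seeded, incubated overnight at 37 deg C, dosed with compound, incubated overnight again at 37 deg C. Yellow fluorescence (Ex 488/Em 500-530) reported blocked Vif-mediated A3F-eYFP degradation.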
IL1B secr inh: qHTS for Inhibitors of Inflammasome Signaling: IL-1-beta AlphaLISA Primary Screen | activity change, % at 57.5 µM | THP-1 LPS/ATP IL-1B secretion, AlphaLISA, 16 h; active compounds read low | 360,000 tested, 4.7% active; in the data active means activity change below about -50%; inconclusive means mostly about -30% to -49%; further: on the % scale 0 is the no-effect control and ±100 the full control effect
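THP-1 cells pretreated 1 hr with compounds (up to 57.5 uM final), then stimulated with LPS (250 ng/mL final) plus ATP (1.25 mM final); secreted IL-1B measured by AlphaLISA after 16 hr, decreased signal indicating inhibition.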
SW480 rereplic: A quantitative high throughput screen for small molecules that induce DNA re-replication in SW480 colon adenocarcinoma cells; SW480 DNA re-replication, Hoechst DNA content imaging, 48 h; 340,000 tested, 1.8% active; Potency, µM (titrated, usually from 46.1 µM), without a hit: at the top dose re-replication activation, actives largely listed as activators; further: potency means the concentration at half of the fitted maximal effect; % of control where 0% means no effect; nearly all actives have a fitted effect of over 55% in size
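SW480 cells exposed to compounds for 48 hr at 37 C, 5% CO2, then Hoechst-stained 40 min. Nuclear DNA content imaged by fluorescence scanning (405 nm excitation, 500-530 nm emission); re-replication scored as increased high-intensity nuclei.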
MCF10A rerep: A quantitative high throughput screen for small molecules that induce DNA re-replication in MCF 10a normal breast cells; 350,000 tested, 2.9% active; MCF 10A DNA re-replication, Hoechst nuclear intensity, 48 h; Potency, µM (series often up to 46.1 µM), without a hit: at the top dose activity, positive = re-replication, most hits filed as activators; further: potency means the concentration at half of the fitted maximal effect; % of control where 0% means no effect; nearly all actives have a fitted effect of over 50% in size
Giardia killer: Small Molecules that selectively kill Giardia lamblia: qHTS; Giardia lamblia trophozoite viability; activity change, % at 7.66 µM, hits read low; 340,000 tested, 0.15% active; in the data active means activity change below about -80%; inconclusive means between about -30% and that limit;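 further: parasites exposed to compound for two days anaerobically before the ATP read; on the % scale 0 is the no-effect control and ±100 the full control effect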
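Killing of trophozoites was scored by loss of ATP luminescence after a 48 hrs anaerobic exposure to compounds at 37 deg C, using 100 cells per well.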
* = called active by the depositor; ? = inconclusive; / = not tested or not shown. Unless noted, the call rests on the fitted dose curve; in most records, active means well fitted curve in the direction sought with a large enough effect; inconclusive means small, poorly fitted or top-dose-only effect, or another doubt; inactive means no such curve, though single readings can be large; an effect the other way counts as inactive or inconclusive.

SMILES | Vif-APOBEC3G blk | Vif-APOBEC3F blk | IL1B secr inh | SW480 rereplic | MCF10A rerep | Giardia killer
CNC(=O)COc1ccccc1C(=O)Nc1ccccc1 | 1.0% | / | / | / | / | /
CCCNC(=O)c1c(N)n(-c2ccc3c(c2)OCO3)c2nc3ccccc3nc12 | -1.8% | 2.4% | -22.4 | ? | 16.8% | 2.3
CCOc1ccc(S(=O)(=O)N(C)C)cc1-c1nc2c(C(C)(C)C)nn(C)c2c(=O)[nH]1 | -0.2% | -0.5% | -5.0 | 5.2% | ? | -10.5
Cc1ccc(Nc2ccc3nonc3c2[N+](=O)[O-])cc1 | -0.2% | -12.0% | 0.0 | -9.1% | -3.4% | 9.9
Cc1ccccc1-c1nc(CN(Cc2c(C)nn(C)c2C)C2CC2)c(C)o1 | -3.0% | -0.5% | -75.8* | -1.7% | ? | 18.2
COc1cc(C2NC(=O)NC(C)=C2C(=O)OCc2ccc(C)cc2)cc(OC)c1O (configuration not stated) | -0.3% | 0.8% | -9.0 | 15.7% | 7.31µM* | -14.5
O=C(CCc1ccccc1)N1CCc2c([nH]c3ccccc23)C1c1ccc(F)cc1 (configuration not stated) | -2.2% | 1.0% | / | / | / | /
O=C(/C=C/c1ccccc1)c1ccc(NC2=NCCCS2)cc1 | ? | -14.8% | -101.6* | ? | 18.4µM* | -5.8
COc1cccc(CNc2ncnc3onc(-c4ccc(F)cc4)c23)c1 | -3.8% | -0.8% | / | / | / | /
COc1ccc(-c2cc(-c3nnc(COC(=O)CC4CCCC4)o3)c3ccccc3n2)cc1OC | -6.9% | -4.7% | -9.5 | ? | 14.6µM* | -2.2
COc1ccc(C(C(=O)NC(C)(C)C)N(C[C@H]2CC[C@@H]([C@@H]3CC[C@H](CO)O3)O2)C(=O)c2ccccc2)cc1 (some centres not stated) | -2.6% | -3.9% | 31.3 | 0.7% | ? | 2.5
OC[C@@H](O)C(O[C@@H]1O[C@@H](CO)[C@H](O)[C@H](O)[C@H]1O)[C@H](O)[C@@H](O)CO (some centres not stated) | / | / | / | -3.1% | 3.1% | /
Cc1ccc2oc(C(=O)NC3CCS(=O)(=O)C3)cc(=O)c2c1 (configuration not stated) | 3.0% | 9.3% | 0.0 | 20.6µM* | 1.1% | -19.1
Cc1ccc(OCC(=O)NC(=S)Nc2cccc(NC(=O)c3ccc(Cl)cc3Cl)c2)cc1 | 2.3% | -10.6% | 0.0 | -7.2% | 22.3% | -4.0
CC(C)(C)C1CCc2nc(NC(=O)c3cccc(Cl)c3)sc2C1 (configuration not stated) | 3.0% | 0.3% | / | / | / | /
Oc1[nH]c2ccccc2c1N=Nc1ccccc1Cl | -15.2% | 22.4µM* | 24.4 | -1.5% | -0.5% | -12.8
CC1CCC(C(C)C)C(OC(=O)c2ccccc2O)C1 (configuration not stated) | / | / | / | -3.8% | -3.9% | /
CCOC(=O)c1ccc(NC(=O)CSc2nc(-c3cccs3)cc(C(F)(F)F)c2C#N)cc1 | ? | 3.98µM* | / | / | / | 5.3
CCOc1ccccc1NC(=O)CN(c1ccc(C)cc1)S(=O)(=O)c1c(C)n[nH]c1C | 1.7% | 0.0% | -95.2* | ? | 15.9% | 9.5
Cc1cccc(NC(=O)CN2CCN(CC(=O)Nc3cccc(C)c3)CC2)c1 | -5.3% | -2.8% | -3.8 | 1.1% | 20.6µM* | -9.3
CCc1ccc(NC(=O)CN2C(=O)c3cccc4cccc2c34)cc1 | -4.5% | 0.7% | / | / | / | /
COC(=O)C1=C(C)N(Cc2cccnc2)C(=O)/C1=C\c1sccc1C | -5.3% | -12.9% | -53.4* | -6.2% | 2.5% | -6.2
Cc1ccc(-c2cc(-c3ccc(Cl)cc3)c(C#N)c(N)n2)o1 | -14.1% | -10.1% | -5.7 | 2.59µM* | 2.91µM* | -4.0
C=C(C)CSc1nc2sc3c(c2c(=O)n1Cc1ccccc1)CC(C)(CC)OC3 (configuration not stated) | 9.5% | 1.7% | / | / | / | /
C=CCn1c(SCC(=O)Nc2ccc(-c3nc4ccc(C)cc4s3)cc2)nnc1-c1ccccc1 | -8.1% | -23.9% | -0.2 | 10.3µM* | 4.11µM* | 0.1

Bioassay records: PubChem BioAssay, National Center for Advancing Translational Sciences (NCATS)
